HCV inh – qHTS Assay for Inhibitors of Hepatitis C Virus (HCV); Huh7.5.1 HCVcc-Cre infection, luciferase reporter, 44 h; Potency, µM (highest dose often 41.8 µM), for the others: top-dose activity change, negative = inhibition, hits mostly inhibitors; 340,000 compounds, 3.4% hits; note: potency is the fitted concentration of half-maximal effect; % is set by controls: 0 for no effect and ±100 for the full control effect
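Antiviral activity was scored by luciferase reporter output from cells infected with HCVcc-Cre (~0.5 moi) in presence of compound, 44 h infection period, cells seeded 1,000/well 4 h prior.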
HCMV inh – qHTS Assay for inhibitors of the human cytomegalovirus (HCMV). HFF cells, HCMV-luciferase reporter, 72 h; stronger effect = lower value. AID 1259415, 2018. activity change, negative = inhibition, % at 57.5 µM. 410,000 compounds, 4.5% hits; in the data active = activity change below about -60%; inconclusive = no clear call, values can overlap the other calls; inactive = above about -39%; note: % is set by controls: 0 for no effect and ±100 for the full control effect
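After 16 h attachment at 37C, HFF cells received test compound and HCMV-luciferase (1 PFU/cell); reporter luminescence read 72 h later, data normalized against buffer-only and known inhibitor Salinomycin.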
Pf growth 96h – Primary qHTS for delayed death inhibitors of the malarial parasite plastid, 96 hour incubation. P. falciparum luciferase reporter growth, 96 h. Potency, µM (top dose mostly 28.7 µM), for inactives: at the highest dose activity change, negative = inhibition, most hits filed as inhibitors. 320,000 compounds, 6.9% hits. AID 504834, 2011; note: potency is the fitted concentration of half-maximal effect; % is set by controls: 0 for no effect and ±100 for the full control effect
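Infected RBCs, 2% Hct / 0.05% parasitemia final; luciferase-reporter P. falciparum; cpd 96 h, 37 C, 5% CO2; luciferase detection reagent; luminescence.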
Sm TGR inh – qHTS Assay for the Inhibitors of Schistosoma Mansoni Peroxiredoxins. Schistosoma mansoni thioredoxin glutathione reductase (TGR), Q962Y6. purified TGR, DTNB reduction, TNB absorbance 405 nm. 360,000 compounds, 3% hits. Potency, µM (doses to about 114 µM), for the others: at the highest dose activity change, negative = inhibition, actives largely listed as inhibitors; note: potency is the fitted concentration of half-maximal effect; % is set by controls: 0 for no effect and ±100 for the full control effect; nearly all actives have a fitted effect of over 60% in size
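TGR 20 nM + NADPH 100 uM (dispensed conc.), cpd preinc 15 min RT; start with NADPH (500 uM addition) then DTNB (15 mM addition). Kinetic TNB absorbance, 405 nm filter. Four-parameter Hill fit across titration.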
Pf growth 48h – Primary qHTS for delayed death inhibitors of the malarial parasite plastid, 48 hour incubation. P. falciparum luciferase growth in erythrocytes, 48 h. Potency, µM (top dose mostly 28.7 µM), for inactives: at the highest dose activity change, negative = inhibition, most hits filed as inhibitors. 310,000 compounds, 5.9% hits. AID 504832, 2011; note: potency is the fitted concentration of half-maximal effect; % is set by controls: 0 for no effect and ±100 for the full control effect
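Read-out is firefly luciferase luminescence from an integrated reporter in P. falciparum, so falling signal marks reduced parasite growth. Infected erythrocytes were at 2% hematocrit and 0.1% parasitemia (final) in Albumax-supplemented RPMI 1640.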
SARS PLpro yeast – qHTS of Yeast-based Assay for SARS-CoV PLP; S. cerevisiae expressing SARS-CoV PLpro, growth rescue; Potency, µM (doses to about 32.9 µM), without a hit: at the highest dose activity, positive = growth rescue, actives largely listed as activators; 330,000 compounds, 0.19% hits; AID 485353, 2010; calls by dose curve; note: potency is the fitted concentration of half-maximal effect; 0% is about no effect; nearly all actives have a fitted effect of over 55% in size
Active calls of the source: *; ? = inconclusive; . = no result shown; [ ] = dose if it differs, or a comment. An excerpt weighted towards active compounds, which were near 15% of everything screened. Unless noted, calls come from the whole dose curve; as a rule, active = well fitted curve in the direction sought with a large enough effect; inconclusive = small, poorly fitted or top-dose-only effect, or another doubt; inactive = no such curve, though single readings can be large; an effect the other way counts as inactive or inconclusive.

SMILES | HCV inh | HCMV inh | Pf growth 96h | Sm TGR inh | Pf growth 48h | SARS PLpro yeast
COc1ccc2c3c(n(C)c2c1)[C@H](CO)N(C(=O)c1ccccn1)CC31CCN(C(=O)Cc2ccccc2)CC1 | . | 6 | . | . | . | .
COc1cnc(-c2ccccc2)nc1Sc1ccccc1 | 13µM* | 16 | ? | -7% | -7% | -5%
CCOC(=O)c1c(-c2ccc(C)o2)csc1NC(=S)NC(=O)c1ccccc1Br | ? | 43 | 7.4µM* | ? | 13µM* | -3%
Cc1cccnc1N(C(=O)Nc1ccccc1)C1=NCC(C)(C)S1 | 1% | 2 | -22% | 6% | ? | 2%
Cc1cc(/C=C2/NC(=O)NC2=O)c(C)n1C | 10% | -28 | 4.7µM* | 14µM* | 13% | -1%
CCn1c2ccccc2c2n[nH]c(=S)nc21 | 2% | -11 | -1% | -3% | 13%[0.00184 µM] | -4%
CC(=O)Nc1ccc(-c2cc(-c3ccccc3)nc(-c3ccccc3)n2)cc1 | -3% | -18 | 1.3µM* | 5% | ? | 10%
Clc1ccccc1-c1nnc(CNC2CC2)o1 | 13% | 29 | 79% | -2% | -5% | 1%
Cc1ccc(S(=O)(=O)N2CCOCC2)cc1C(=O)OCC(=O)N1CCCCC1 | -4% | -3 | . | . | . | 13%
Cc1ccc(CS(=O)(=O)CCC(=O)NCCc2ccccc2)cc1 | 5.6µM* | 28 | 5% | -2% | 19% | -1%
CCc1nc(N2CCN(C(=O)CCl)CC2)c2c3c(sc2n1)CC(C)CC3 (stereo not given) | ? | -10 | -67% | 16µM* | ? | -1%
Cc1ccc(N=C2C(=O)Nc3c(C)cccc32)cc1 | 11% | 15 | 10µM* | 2% | 1% | 13%
CC(C)c1ccc(N2CCN(C(=O)c3ccccc3NC(=O)/C=C\C(=O)O)CC2)cc1 | -6% | 55 | . | 40µM* | -11% | -17%
CN(c1ccccc1)S(=O)(=O)c1cccc(NC(=O)CN2C(=O)NC3(CCCC3)C2=O)c1 | 2.8µM* | -1 | ? | -11% | -25% | 3%
O=C(CSc1ccc(-c2ccccn2)nn1)Nc1ccc(F)cc1F | -7% | 5 | ? | 0% | 17% | 1%
O=C(CCC(=O)NNC(=O)COc1ccc(Br)cc1)NCc1ccccc1 | -2% | 66 | 21% | . | -7% | -1%
O=C(Nc1ccccc1)N1CCC(O)(c2cccc(C(F)(F)F)c2)CC1 | -3% | 116 | ? | ? | -20% | -2%
CC(C)N(C(=O)CCl)c1ccccc1 | 10µM* | -21 | . | . | . | .
O=C(O)c1ccc(S(=O)(=O)c2ccc3c(c2)C(=O)N(c2ccccc2[N+](=O)[O-])C3=O)cc1 | 2% | 21 | 13µM* | -1% | 6% | -4%
Cc1ccc(C(NC(=O)N2CCCCC2)=C(Cl)Cl)cc1F | ? | -80* | 2% | -18% | -11% | 3%
COc1cccc(-c2cnc(C(O)c3ccc(Cl)c(F)c3)[nH]2)c1 (stereo not given) | . | -32 | . | . | . | .
Cc1ccc(C(=O)O/N=C(\N)Cc2cccs2)cc1[N+](=O)[O-] | 16% | 49 | 10µM* | 0% | 69% | 0%
O=C(COc1ccccc1)Nc1ccc2[nH]ncc2c1 | -2% | -32 | 29% | -8% | -11% | -5%
O=C(NNC(=O)C1CCCC1)c1cc([N+](=O)[O-])cc([N+](=O)[O-])c1 | 18% | -7 | -14% | -4% | 2% | 3%
NC(=O)NS(=O)(=O)Oc1ccccc1 | 16% | -7 | -1% | -13% | 62% | 2%
SMILES | HCV inh | HCMV inh | Pf growth 96h | Sm TGR inh | Pf growth 48h | SARS PLpro yeast
CCCCN(CC)CCCNC(=O)c1cc2cc3ccc(OC)cc3nc2o1 | ? | 18 | 3.7µM* | -8% | ? | -3%
COc1cccc(/C=C2\SC(=S)N(CCC(=O)N3CCCCC3)C2=O)c1 | 0% | ? | ? | 4% | -18% | -2%
CCC(Sc1nnc2c(n1)[nH]c1ccccc12)C(=O)Nc1nnc(C(C)C)s1 (stereo not given) | . | -4 | . | 4% | . | .
CCOCCCN1C(=O)CN(C2CCCCCC2)C(=O)C1c1ccc(OC(C)C)c(OC)c1 (stereo not given) | . | -23 | . | -4% | . | .
O=C(COC(=O)c1cc(F)cc(F)c1)NCCCc1ccccc1 | 7% | 0 | 37% | 1% | 29% | -2%
O=S1(=O)c2ccc(Br)cc2OC[C@H](c2ccccc2)N1Cc1ccccc1 | . | -3 | . | . | . | .
Cc1nc2sc(C(c3ccco3)N3CCN(C(c4ccccc4)c4ccccc4)CC3)c(O)n2n1 (stereo not given) | ? | -32 | ? | ? | 1.7µM* | -14%
Cc1ccc(CSc2nnc(SCC(=O)N/N=C/c3c[nH]c4ccccc34)s2)cc1 | -9% | -73* | 111% | -4% | 246% | -1%
Cc1ccc(CNc2ncnc3onc(-c4ccc(F)cc4)c23)cc1 | . | -15 | . | -7% | . | .
Nc1nc(N)c2cc(S(=O)(=O)c3ccc4ccccc4c3)ccc2n1 | . | -82* | . | . | . | .
CC1(C)C(C=C(Cl)Cl)C1C(=O)Nc1ccc([N+](=O)[O-])cc1 (stereo not given) | ? | -96* | 23% | -3% | ? | -89%
CC(=O)N1CCc2cc(S(=O)(=O)CCC(=O)NCCc3ccccc3)ccc21 | 18% | -10 | 8% | -29% | 7% | 3%
O=C(NC(=S)Nc1ccccc1N1CCCC1)c1ccc(F)cc1 | ? | 20 | 7% | -6% | ? | 0%
O=C(O)C(CO)(c1ccccc1)c1ccccc1 | 16% | 64 | -2% | 0% | 38% | 0%
O=C(CSc1ccc(F)cc1)N1CCOCC1 | 5% | -88* | 26% | 4% | 14%[0.00184 µM] | 1%
Cc1sc2ncnc(Sc3nnnn3-c3ccccc3)c2c1C | ? | -71* | 35% | ? | 4.7µM* | -6%

Bioassay records: PubChem BioAssay, National Center for Advancing Translational Sciences (NCATS)
